The values that follow come from PubChem BioAssay AID651822 (The Scripps Research Institute Molecular Screening Center, 2012).

The whole screen tested about 2,300 compounds, of which about 970 (42%) were called active. The set was probably picked from earlier hits. Only a sample is shown. Unmarked numbers belong to inactive results. No stated cut-off is given here; in the data, active means inhibition above about 4.5%; inactive means the rest.

The test system of the test is Methionine sulfoxide reductase A (Bos taurus). The experiment in a line: bovine MsrA inhibitors, retest, confirmation, biochemical, absorbance, HTS (AID 651822).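 Further: coupled to thioredoxin reductase with NADPH and selenocystamine and DMSO as substrate; 0% = vehicle only and 100% = full effect of reference inhibitor.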 As to conditions: purified bovine MsrA, absorbance read-out; at 15.5 µM; active compounds read high.
Take `CCCCC(=O)N/N=C/c1c(O)n(CC)c(=S)n(CC)c1=O`: the inhibition is 6.08% (active).

For `COc1ccc(C(=O)C2CCCN(Cc3ccc(C)s3)C2)cc1OC` (stereo not drawn), the inhibition is -0.82%.

For `CCOc1ccc(-c2cc(C)[n+](CCN(CC)CC)c(-c3ccc(OCC)cc3)c2)cc1`, the inhibition is 3.69%.
